Records with an inconclusive call do not appear. Active and inactive are the calls of the source. How the source made its calls, unless noted: active means hit-call score of the fitted dose curve at least 0.9, where 1 is the maximum; inactive means score below 0.9.
Legend:
[1] = CCTE_Mundy_HCI_Cortical_NOG_NeuriteCount: CCTE's Neurite Outgrowth Assay in rat cortical cells for Neurite Count, Mundy Lab (AID 2284212);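 further: cells fixed about two days after chemical exposure began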
Procedure, shortened: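 Rat cortical primary cells; compound added 2 h post-plating, 1/10 dilution of working solution. Anti-betaIII-tubulin/AF488 ICC; ArrayScan neurite count vs DMSO.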

[2] = CCTE_Mundy_HCI_Cortical_NOG_NeuriteLength: CCTE's Neurite Outgrowth Assay in rat cortical cells for Neurite Length, Mundy Lab (AID 2284213);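 further: neurites imaged about 48 to 50 h after chemical exposure began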
Procedure, shortened: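 First, rat primary cortical cells were plated and, 2 h later, given test chemical as a 1/10 dilution. Finally, βIII-tubulin immunostaining enabled automated imaging of neurite length.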

[3] = CCTE_Mundy_HCI_Cortical_Synap_Neur_Matur_NeuriteLength: CCTE's Synaptogenesis and Neurite Maturation Assay in rat cortical cells for Neurite Length, Mundy Lab (AID 2284214)
Procedure, shortened: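 DMSO-normalised neurite length, from high-content imaging of anti-MAP2-stained rat cortical cells fixed at DIV 12. Glia were suppressed with AraC (DIV 5) before chemical exposure from DIV 7.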

[4] = CCTE_Mundy_HCI_Cortical_Synap_Neur_Matur_NeuriteSpotCountPerNeuron: CCTE's Synaptogenesis and Neurite Maturation Assay in rat cortical cells for Neurite Spot Count per Neuron Count, Mundy Lab (AID 2284215)
Procedure, shortened: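 Rat cortical primary cultures; AraC DIV 5 to arrest glia; dosing + media change DIV 7; fixed DIV 12. Anti-MAP2/anti-synaptophysin, Hoechst nuclei; HCI puncta count per neuron, positive fitting direction vs DMSO.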

[5] = CCTE_Mundy_HCI_Cortical_Synap_Neur_Matur_SynapseCount: CCTE's Synaptogenesis and Neurite Maturation Assay in rat cortical cells for Synapse Count, Mundy Lab (AID 2284218)
Procedure, shortened: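 Endpoint: synapses/neuron by HCI (synaptophysin puncta on MAP2-labelled neurites, Hoechst nuclei). Rat primary cortical cells, AraC DIV 5, dosed DIV 7, fixed DIV 12; DMSO negative control.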

[6] = CCTE_Mundy_HCI_hN2_NOG_NeuriteCount: CCTE's Neurite Outgrowth Assay in human hN2 cells for Neurite Count, Mundy Lab (AID 2284219; active means hit-call score of the fitted dose curve at least 0.9, where 1 is the maximum)
Procedure, shortened: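 In this morphology assay, hNP1-derived neurons received test chemical 2 h post-plating and were fixed two days later in warm paraformaldehyde/sucrose containing Hoechst 33342. Neurites, labelled by rabbit anti-βIII-tubulin (1:800) and Alexa Fluor-488 (1:500), were counted automatically.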

[7] = CCTE_Mundy_HCI_hN2_NOG_NeuriteLength: CCTE's Neurite Outgrowth Assay in human hN2 cells for Neurite Length, Mundy Lab (AID 2284220; active means hit-call score of the fitted dose curve at least 0.9, where 1 is the maximum)
Procedure, shortened: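 Read-out is neurite length from high-content imaging of βIII-tubulin/Alexa Fluor-488-labelled neurons, referenced to DMSO controls.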

[8] = CCTE_Mundy_HCI_hN2_NOG_NeuronCount: CCTE's Neurite Outgrowth Assay in human hN2 cells for Neuron Count, Mundy Lab (AID 2284221; active means hit-call score of the fitted dose curve at least 0.9, where 1 is the maximum)
Procedure, shortened: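 Read-out is the number of betaIII-tubulin-positive neurons imaged by automated high-content analysis, with DMSO as negative control.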

[9] = CCTE_Mundy_HCI_Cortical_Synap_Neur_Matur_NeuriteCount: CCTE's Synaptogenesis and Neurite Maturation Assay in rat cortical cells for Neurite Count, Mundy Lab (AID 2284222)
Procedure, shortened: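 Chemical exposure runs DIV 7–12 in rat cortical cultures, glia suppressed by AraC at DIV 5; measurement is at DIV 12. Imaging-derived neurite counts are fitted against DMSO baseline.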

[10] = CCTE_Mundy_HCI_Cortical_Synap_Neur_Matur_CellBodySpotCount: CCTE's Synaptogenesis and Neurite Maturation Assay in rat cortical cells for Cell Body Spot Count, Mundy Lab (AID 2284223)
Procedure, shortened: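 Rat cortical neurons; AraC @ DIV 5; dose + media change DIV 7; fix DIV 12; anti-MAP2/anti-synaptophysin IF, Hoechst; HCI count of soma synaptophysin puncta/neuron; DMSO = negative control.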

[11] = CCTE_Mundy_HCI_hNP1_Pro_ResponderAvgInten: CCTE's Proliferation Assay in human neuroprogenitor cells, Mundy Lab (AID 2284224; active means hit-call score of the fitted dose curve at least 0.9, where 1 is the maximum;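 further: human neural progenitor cells hNP1 derived from WA09 embryonic stem cells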)
Procedure, shortened: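 Proliferation read as average intensity of BrdU-positive cells, imaged at 26.25 h post-dosing: chemical exposure started after 40–44 h culture, BrdU during final 4 h, paraformaldehyde fixation. Positive-direction fit relative to DMSO.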

[12] = UKN4_HCS_LUHMES_cell_viability: Viability Assessment in the University of Konstanz (UKN) Leist Lab Neurite Outgrowth Assay in human LUHMES cells (UKN4) (AID 2284232)
Procedure, shortened: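 Measured in replated, 2-day-differentiated LUHMES cells treated 24 h; stained 30 min with H-33342 and calcein-AM before high-content imaging.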

[13] = UKN2_HCS_IMR90_cell_viability: Viability Assessment in the University of Konstanz (UKN) Leist Lab Neural Crest Cell Migration Assay in human induced IMR90 Pluripotent Stem Cells (UKN2) (AID 2284233);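 further: cells exposed to compound for 24 h after a 24 h migration phase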
Procedure, shortened: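 Viability read as calcein-AM fluorescence by high-content imaging, Hoechst co-stain, 30 min. Human iPSC (IMR90) neural crest cells had migrated 24 h into stopper-defined gaps before 24 h chemical exposure. Fitted bidirectionally relative to DMSO.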

[14] = CCTE_Mundy_HCI_Cortical_NOG_NeuronCount: CCTE's Neurite Outgrowth Assay in rat cortical cells for Neuron Count, Mundy Lab (AID 2284236; active means hit-call score of the fitted dose curve at least 0.9, where 1 is the maximum;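 further: neurons counted by imaging betaIII-tubulin and Hoechst stained cortical cells; cells exposed to compound for about 48 hours before fixation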)
Procedure, shortened: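 Read-out: neuron number by high-content imaging of betaIII-tubulin (Alexa Fluor-488) and Hoechst-labelled rat primary cortical cells.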

[15] = CCTE_Mundy_HCI_Cortical_NOG_BPCount: CCTE's Neurite Outgrowth Assay in rat cortical cells for Branch Point Count, Mundy Lab (AID 2284237);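 further: branch points counted about two days after chemical exposure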
Procedure, shortened: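 Measured 50.33 h after dosing, this morphology endpoint uses rat primary cortical cultures labelled for betaIII-tubulin. Branch points are quantified by high-content imaging, with DMSO as negative control and baseline.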

[16] = CCTE_Mundy_HCI_hNP1_Casp3_7: CCTE's Caspase-Glo 3/7 Assay in human neuroprogenitor cells for Apoptosis, Mundy Lab (AID 2284240)
Procedure, shortened: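 Luminescent caspase-3/7 readout, 26.5 h post-dose, in human neural progenitor cells from WA09 embryonic stem cells. Cells grew 40–44 h at 37 °C, 5% CO2 before chemical addition. Activity analysed as signal increase over DMSO baseline.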

[17] = CCTE_Mundy_HCI_hNP1_CellTiter: CCTE's Cell Titer-Glo 2 Assay in human neuroprogenitor cells for Viability, Mundy Lab (AID 2284241; active means hit-call score of the fitted dose curve at least 0.9, where 1 is the maximum;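 further: a hit is a drop in ATP luminescence versus DMSO meaning reduced viability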)
Procedure, shortened: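 Viability read as luminescent ATP content (CellTiter-Glo, 30 min room temperature) twenty-four hours after dosing, relative to DMSO. Cells: WA09-derived hNP1 neuroprogenitors on poly-L-ornithine/laminin, plated 40 to 44 hours before chemical.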

[18] = CCTE_Mundy_HCI_Cortical_Synap_Neur_Matur_NeuronCount: CCTE's Synaptogenesis and Neurite Maturation Assay in rat cortical cells for Neuron Count, Mundy Lab (AID 2284242; active means hit-call score of the fitted dose curve at least 0.9, where 1 is the maximum;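 further: hits reduce neuron count versus DMSO baseline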)
Procedure, shortened: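 Measured at DIV 12: fluorescently labelled neurons (Hoechst nuclei, MAP2) in rat primary cortical cultures, counted by high-content imaging. AraC suppressed glia from DIV 5; DMSO served as negative control.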

Measured: AC50

CNCCC(Oc1ccc(C(F)(F)F)cc1)c1ccccc1 (stereo not drawn)
active: [1] 14.7 µM | [2] 12.2 µM | [3] 6.03 µM | [4] 8.96 µM | [5] 9.16 µM | [6] 12.3 µM | [7] 12.9 µM | [8] 11 µM | [9] 11.6 µM | [12] 18.6 µM | [13] 24.8 µM | [14] 16 µM | [15] 10.9 µM | [16] 12.7 µM | [17] 20.7 µM | [18] 5.97 µM
inactive: [10] | [11]
